# Test results reported in PubChem BioAssay (NCATS).
# Inconclusive results are not listed. A number with no mark means an inactive call. Active and inactive are the calls of the source. Calls follow the shape of the dose curve; as a rule, active = well fitted inhibition curve with a large enough effect; inconclusive = small, poorly fitted or top-dose-only effect; inactive = no such curve, though single readings can be large or run the other way. Peptide text beside a SMILES is read from it.
# Assay: S16 Schwann cell PMP22 intronic element firefly luciferase assay (AID 624032); also: nearly all actives have a fitted effect of over 30% in size
# Settings: S16 rat Schwann cells, PMP22 element FLuc, 24 h; series mostly up to 57.5 µM; activity change, negative = inhibition: at the top concentration
# Description: Charcot-Marie-Tooth-Association [CMTA]
# National Center for Advancing Translational Sciences [NCATS]
# Charcot-Marie-Tooth (CMT) disease was first characterized by Jean-Martin Charcot and Pierre Marie in France and, independently, by Howard Henry Tooth in England in 1886. CMT is one of the most common inherited neurological diseases, affecting approximately 1 in 2,500 Americans. […] The most prevalent type of CMT is known as CMT1A and caused by a duplication of the PMP22 gene which leads to over-expression of this protein. PMP22 is a glycosylated intrinsic membrane protein accounting for 2-5% of the myelin protein content, and its over-expression results in demyelination and subsequently axonal loss.
# A pair of cellular transcription-based assays was developed in the S16 rat Schwann cell lines (Hai, M., et al., 2002) stably transfected with orthogonal reporters - firefly luciferase (Fluc) and beta-lactamase (beta-Lac) - whose expression is driven by an intronic regulatory element of the PMP22 gene (Jones, E.A., et al., 2011) to recapitulate endogenous expression of PMP22. The current assay employs Fluc to report on PMP22 expression. A comprehensive library of approved drugs, the NCGC Pharmaceutical Collection (Huang, R., et al., 2011), was screened in the cross-validating platform of the orthogonal reporter assays to identify drug modulators inhibitory towards PMP22 expression.
# A set of counter-screens was devised to address non-specific activity of the library. An ATP-dependent CellTiter-Glo assay (developed by Promega Corp) was utilized to control cell viability. In addition, biochemical Fluc enzyme assay was performed to assess direct inhibition of the Fluc enzymatic activity.
# Hai, M., Muja, N., DeVries, G.H., Quarles, R.H. and Patel, P.I. Comparative analysis of Schwann cell lines as model systems for myelin gene transcription studies. J Neurosci Res, 2002. 69(4): pp 497-508
# Huang, R., Southall, N., Wang, Y., Yasgar A., Shinn P., Jadhav, A. , Nguyen, D.-T. and Austin, C.P., The NCGC pharmaceutical collection: a comprehensive resource of clinically approved drugs enabling repurposing and chemical genomics. Sci Transl Med, 2011. 3(80): p. 80ps16.
# S16 Schwann cell PMP22 intronic element firefly luciferase assay
# The FLuc-expressing S16 cells were seeded in white solid 1536-well plates at between 500-750 cells/4uL in DMEM medium containing 10% FBS, w/o phenol red. After overnight incubation at 37 degree Celsius/5% C02, 23 nL of compounds or DMSO were delivered to each well using a pin tool, followed by 24h-incubation at 37 degree Celsius/5% C02. Then 4 uL ONE-Glo luminescent substrate mix (Promega) was added to each well. Luminescence was measured on a ViewLux plate reader (Perkin Elmer). The % activity was determined by normalizing to the average readings of PTC124 (a positive control) - treated cells relative to DMSO-treated cells (0% Activity). The concentration-effect curves were then classified based on curve quality (r2), response magnitude and degree of measured activity.
# Potency is read from the fitted curve at half-maximal effect.
SMILES,"activity change, negative = inhibition",Potency
COC(F)(F)C(Cl)Cl,13.1%,–
O=C(O)CCC(=O)C(=O)O,1.36%,–
CCCCCCCCCCCCCC[n+]1ccc(C)cc1,–,2.56 µM (active)
CCN(CC)CCOc1ccc(-c2nc3cc(Cl)ccc3s2)cc1,19.5%,–
C[C@@H]1CCC2[C@@H](C)[C@@H](O)O[C@@H]3O[C@@]4(C)CC[C@@H]1[C@@]23OO4 (stereo not given in full),–,1.02 µM (active)
C[C@H]1C[C@H]2[C@@H]3CCC4=CC(=O)C=C[C@]4(C)[C@@]3(F)[C@@H](O)C[C@]2(C)[C@@]1(O)C(=O)CO,-0.0785%,–
CN1Cc2c(N)cccc2C(c2ccccc2)C1 (stereo not given),10.3%,–
CC(C(=O)O)c1ccc(N2Cc3ccccc3C2=O)cc1 (stereo not given),-95.3%,–
CC1=C(/C=C/C(C)=C/C=C/C(C)=C/C=C/C=C(C)/C=C/C=C(C)/C=C/C2=C(C)CCCC2(C)C)C(C)(C)CCC1,-16.6%,–
COc1ccc2c3c1O[C@H]1C[C@@H](O)C=C[C@@]31CCN(C)C2,9.75%,–
NC(=O)c1ncn(C2OC(CO)C(O)C2O)n1 (stereo not given),14%,–
CC(=O)N[C@@H](CC(=O)O)C(=O)N[C@@H](CCC(=O)O)C(=O)O (Ac-Asp-Glu-OH),7.68%,–
CCNC(=O)[C@@H]1CCCN1C(=O)[C@H](CCCN=C(N)N)NC(=O)[C@H](CC(C)C)NC(=O)[C@@H](Cc1c[nH]c2ccccc12)NC(=O)[C@H](Cc1ccc(O)cc1)NC(=O)[C@H](CO)NC(=O)[C@H](Cc1c[nH]c2ccccc12)NC(=O)[C@H](Cc1cnc[nH]1)NC(=O)[C@@H]1CCC(=O)N1,–,4.55 µM (active)
Nc1ncnc2c1ncn2[C@@H]1O[C@H](COP(=O)(O)OP(=O)(O)OP(=O)(O)O)[C@@H](O)[C@H]1O,-21.8%,–
CO[C@H](C(=O)[C@@H](O)[C@@H](C)O)C1Cc2cc3cc(O[C@H]4C[C@@H](O[C@H]5C[C@@H](O)[C@H](O)[C@@H](C)O5)[C@@H](O)[C@@H](C)O4)c(C)c(O)c3c(O)c2C(=O)[C@H]1O[C@H]1C[C@@H](O[C@H]2C[C@@H](O[C@H]3C[C@](C)(O)[C@H](O)[C@@H](C)O3)[C@H](O)[C@@H](C)O2)[C@H](O)[C@@H](C)O1 (stereo not given in full),8.82%,–
CC(=O)Oc1cc(C)c(OC(C)=O)c2ccccc12,–,28.7 µM (active)
CCC(=O)NCCC1CCc2ccc3c(c21)CCO3 (stereo not given),-17.2%,–
CC1(C)C(C=C(Cl)Cl)C1C(=O)OCc1cccc(Oc2ccccc2)c1 (stereo not given),6.25%,–
Cc1c(C)c2c(c(C)c1O)CC[C@@](C)(CCC[C@H](C)CCC[C@H](C)CCCC(C)C)O2,1.31%,–
CCCCCCCC(=O)O,0.981%,–

SMILES,"activity change, negative = inhibition",Potency
CC(C)=O,-11.7%,–
CCCCC(C)(O)C/C=C/[C@H]1[C@H](O)CC(=O)[C@@H]1CCCCCCC(=O)OC (stereo not given in full),–,0.181 µM (active)
Cc1c(C)c2c(c(C)c1O)CC[C@@](C)(CCC[C@@H](C)CCC[C@@H](C)CCCC(C)C)O2,6.63%,–
CN1C(=O)CN2CCc3ccccc3C2c2cc(Cl)ccc21 (stereo not given),-22.5%,–
CC[N+](C)(C)Cc1ccccc1Br,-1.86% [at 25.7 µM],–
Clc1cc(Cl)c(OCC#CI)cc1Cl,–,28.7 µM (active)
CC[C@@]1(O)C(=O)OCc2c1cc1n(c2=O)Cc2cc3c([N+](=O)[O-])cccc3nc2-1,–,0.203 µM (active)
CCOc1ccc2c(c1)C(C)=CC(C)(C)N2,-7.44%,–
O=C(O)c1cc(O)c2c(c1)[O][Bi][O]2,9.35%,–
CCCCCCOc1ccc(C(=N)N(CCCC)CCCC)c2ccccc12,–,22.8 µM (active)
O=C(COc1ccc(Cl)cc1)OCCNC12CC3CC(CC(C3)C1)C2,19.1%,–
CCCCCCCCCCCC[n+]1ccc2ccccc2c1,–,0.907 µM (active)
CCCC(=O)Nc1ncnc2c1ncn2C1OC2COP(=O)(O)OC2C1OC(=O)CCC (stereo not given),–,5.73 µM (active)
CCCCCCCCCCCCCCCC(=O)OCC(COC(=O)CCCCCCCCCCCCCCC)OC(=O)CCCCCCCCCCCCCCC,43.7%,–
IC(I)I,4.39%,–
COC(=O)[C@H]1[C@H]2C[C@@H]3c4[nH]c5ccccc5c4CCN3C[C@H]2C[C@@H](OC(=O)c2cc(OC)c(OC)c(OC)c2)[C@@H]1OC,–,0.907 µM (active)
CN(C)CCCN1c2ccccc2C(C)(C)c2ccccc21,-7.48%,–
CC(Cc1ccc(O)c(O)c1)C(C)Cc1ccc(O)c(O)c1 (stereo not given),–,8.09 µM (active)
O=C(Nc1ccc(Br)cc1)c1cc(Br)c(Br)s1,105%,–
CC1=C(/C=C/C(C)=C/C=C/C(C)=C/C=C/C=C(C)/C=C/C=C(C)/C=C/C2=C(C)C(=O)CCC2(C)C)C(C)(C)CCC1=O,-18%,–
